Most compounds without a hit are left out; they make up all but 4% or so of the library.
TRPM1 prom inh: inhibitors of MITF-driven TRPM1 promoter in melanoma cells; SK-MEL-5 TRPM1 promoter luciferase, 24 h; 0.83% of 330,000 active; AID 488899; inhibition, % at 12.5 µM;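 active means mean inhibition across replicates of 60% or more, whatever share of single replicates reaches that level; inconclusive means some that reach 60%, reason not given; inactive means mean inhibition across replicates below 60%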
PAX8 reporter: PAX8 transcriptional activity inhibition | RMG-I TPO-luciferase reporter, SteadyGlo, 24 h | 1.2% of 360,000 active | inhibition, % at 12.6 µM;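 active means mean replicate inhibition at least 60% with every replicate also reaching 60%; inconclusive means only one of the two criteria is met; inactive means mean below 60% and not all replicates reaching 60%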;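 further: luciferase light reporting Pax8 driven TPO promoter activity; plate controls were median of neutral control wells for no effect and mitoxantrone controls for full effect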
Wnt act: activators of Wnt/beta-catenin signaling | Wnt/beta-catenin reporter cell assay, activator, plate reader | activation, % at 9.35 µM | 1.2% of 300,000 active | AID 743398; in the data active means activation above about 30%, passing the limit was not always enough; inconclusive means no clear call, values can overlap the other calls;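 further: 0% = neutral control wells and 100% = positive control wells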
MITF TRPM1 HTS: increases MITF-driven TRPM1 promoter luciferase signal; SK-MEL-5 TRPM1-promoter luciferase, 24 h; % of positive control, neutral wells = 0; activation, % at 12.5 µM; 0.75% of 300,000 active; AID 588334;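 active means mean activation of at least 80% with every replicate also reaching 80%; inconclusive means mean reaches 80% but some replicate falls short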;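 further: 0% = neutral control wells and 100% = parthenolide positive control wells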
esBAF inh: blocks esBAF chromatin remodeling in mouse ES cells | Bmi1-luciferase knock-in reporter, 24 h; 100% = twice the neutral-well signal | reporter increase, % at 12.5 µM | 2% of 350,000 active | AID 602393; in the data active means activation above about 40%; inconclusive means no clear call, values can overlap the other calls;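 further: 0% = median of the plate's neutral control wells and 100% = double that signal; a rise in the Bmi1 reporter signal indicates esBAF inhibition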
EWS-Fli inh: EWS/Fli transcriptional activity inhibition; 0.67% of 350,000 active; A673 NR0B1-luciferase reporter, viability-normalised; inhibition, % at 12.6 µM;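 active means mean inhibition of at least 50% after viability correction, with every replicate also passing that limit; inconclusive means mean reaches 50% but only one of two replicates passes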;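 further: firefly luciferase signal divided by Alamar Blue viability fluorescence both relative to DMSO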
* = called active by the depositor; ? = inconclusive; · = no result shown.

SMILES	TRPM1 prom inh	PAX8 reporter	Wnt act	MITF TRPM1 HTS	esBAF inh	EWS-Fli inh
COC(=O)c1ccc2c(=O)[nH]c(CSc3nc(-c4ccc(F)cc4)cs3)nc2c1	10	21	0	-7	·	·
COc1ccc(NC(=O)Cn2c(=O)n(-c3ccc(CC(=O)NCc4ccco4)cc3)c(=O)c3ccccc32)cc1	71*	38	-13	-71	·	10
COc1ccc(N(CC(=O)NC2CC3CCC2C3)S(=O)(=O)c2ccc(C)cc2)cc1Cl (centres undefined)	·	1	51*	·	·	2
COc1cccc(NC(=O)/C=C/c2ccco2)c1	-77	-138	68*	73	·	-88
CCCNC(=O)Nc1ccc2c(c1)C(=O)N(C)C[C@H](OC)[C@@H](C)CN(CC1CCCC1)[C@@H](C)CO2	·	·	·	·	1	-5
CCOCCCNC(=O)C(c1ccc(Cl)cc1)N1CCC2(CC1)OCCO2 (centres undefined)	-1	·	60*	4	-16	·
CCC(C)Sc1ccc(-c2nc3ccc(Cl)cn3c2NCc2ccccc2)cc1 (centres undefined)	-88	-236	?	84*	50*	-100
COCC(=O)N1[C@@H](CO)[C@@H]2c3ccccc3N(C(=O)C3CC3)C[C@@H]21	·	-6	·	·	-4	-18
O=C(Nc1nnc(S(=O)(=O)N2CCOCC2)s1)c1cccc(F)c1	·	-96	20	·	58*	21
O=c1c(-c2ccc(F)cc2)coc2c3c(ccc12)OCCO3	-131	·	5	133*	52*	·
CN(C)C(=O)C[C@@H]1CC[C@H](NC(=O)Nc2cccc(F)c2)[C@@H](CO)O1	·	-8	·	·	-1	-8
O=C(Nc1ccccc1F)N1CCc2ccccc2C1	-56	-193	1	57	65*	-108
Nc1nc2c(ncn2C2C[C@H](O)[C@@H](CO)O2)c(=O)[nH]1 (some centres undefined)	-5	-4	-7	6	1	8
Cc1cc(C(=O)COc2cccc([N+](=O)[O-])c2)c(C)n1C1CC1	-106	-108	-2	105*	71*	-126
C[C@@H]1CN([C@H](C)CO)C(=O)c2cc(C#Cc3ccccn3)cnc2O[C@H]1CN(C)C(=O)c1cnccn1	·	11	·	·	1	-6
CCCCCCC(=O)O	·	·	0	·	-6	-5
COc1cccc(C(=O)NCCn2ccc3ccccc32)c1	·	-175	24	·	71*	-96
Cc1ccc(-c2c3c(nc4sc(C(N)=O)c(N)c24)CCC3)cc1	4	·	·	-4	·	·
CC(Sc1ccccc1F)C(=O)Nc1ccc2c(c1)OCCO2 (centres undefined)	-82	-226	45*	89*	100*	-103
C[C@@H]1CN([C@@H](C)CO)C(=O)Cc2cc(NC(=O)CCN3CCOCC3)ccc2O[C@H]1CN(C)S(=O)(=O)c1cccs1	·	-16	·	·	4	3
CC(=O)c1cccc(NC(=S)NC(=O)c2ccccc2)c1	-88	-272	·	?	·	·
COc1ccc2oc(=N)c(C(=O)Nc3ccc(F)cc3)cc2c1	-40	9	4	43	·	-83
CC(=O)N1[C@@H]2c3ccc(-c4ccccc4)c(=O)n3C[C@@H]2[C@@H](CO)[C@@H]1C(=O)NC1CCC1	·	-3	·	·	2	-7
O=C(c1cccc(COc2ccc(Cl)cc2Cl)c1)N1CCN(c2ccccn2)CC1	-29	·	·	30	27	·
Cc1sc(NC(=O)c2cccs2)c(C(N)=O)c1C	-38	·	6	38	88*	·
SMILES	TRPM1 prom inh	PAX8 reporter	Wnt act	MITF TRPM1 HTS	esBAF inh	EWS-Fli inh
Cc1cccc(C(=O)Nc2sc3c(c2C(=O)O)CCC3)c1	-15	15	12	21	?	-60
C/C(=N\NC(=O)c1cccs1)c1ccc2ccccc2c1	-61	-20	9	66	52*	-48
CC(=O)C1=C(c2ccc(Br)cc2)C(=O)c2ccccc2C1=O	84*	99*	-26	-83	-75	·
Brc1cc2c(cc1/C=N/Nc1nc3ccccc3s1)OCO2	-39	·	·	·	68*	·
CO[C@H]1CN(C)C(=O)c2ccc(NC(=O)C3CCOCC3)cc2OC[C@@H](C)N(Cc2cccnc2)C[C@@H]1C	·	14	·	·	2	3
COc1cc(C(=O)NCC(c2cccs2)N2CCOCC2)ccc1OCc1ccc(Cl)cc1 (centres undefined)	·	99*	-5	·	17	13
CCN(CC)CCNc1ncnc2c1sc1nc(N3CCOCC3)c3c(c12)CC(C)(C)SC3	-6	16	2	7	-6	·

Assay outcomes (PubChem)
